High-throughput results: PubChem BioAssay, several laboratories
The list is not random: actives were taken first. Their share in the collection is about 3.9%.
Platelet DG rel: platelet dense granule release activity | inhibition, %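 (compounds screened at 7.5 µM in platelet-rich plasma)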 | human platelet-rich plasma, SFLLRN dense granule ATP release, luminescence | 300,000 tested, 0.22% active;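 active = mean replicate score, as percent of positive control, at or above 50; inconclusive = mean below 50 but at least one replicate at or above 50; inactive = mean and every replicate below 50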
TPT1 inhibitor: C. albicans TPT1 enzyme inhibition; inhibition, % at 5 µM; 300,000 tested, 0.81% active; recombinant caTPT1, FP RNA substrate dephosphorylation;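 active = inhibition above the mean of all tested compounds plus 3 SD, set per screening campaign, cut at about 24% in these data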;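 also: plate controls were DMSO alone for no effect and ferristatin control at 100 nM for full effect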
SKKanGAS inh: blocks kanamycin growth of S. pyogenes SKKanGAS strain; BacTiter-Glo, 6 h; inhibition, % at 7.5 µM; 300,000 tested, 1.3% active;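 active = mean replicate score, as percent of positive control median, at least 50; inconclusive = mean below 50 but one replicate at or above 50; inactive = mean and every replicate below 50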;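 also: strain carries kanamycin resistance gene driven by streptokinase promoter and grows in 40 µg/ml kanamycin; loss of luminescence reflects streptokinase promoter inhibition or plain growth inhibition; 0% = median of DMSO wells and 100% = positive control at its reference dose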
WT yeast gro inh: growth inhibition of WT yeast, mitochondrial fusion screen; mitochondrial fusion phenotypic screen, WT strain; inhibition, % at 10 µM; 190,000 tested, 2.1% active; AID 1362; in the data active = inhibition above about 58%; tested in S. cerevisiae
PHOSPHO1 inh: PHOSPHO1 (human) inhibition. recombinant PHOSPHO1, absorbance phosphatase assay. Q8TCT1. inhibition, % at 13.3 µM. 290,000 tested, 1.1% active; in the data active = inhibition above about 60%
Target sequence (Q8TCT1 whole entry, looked up): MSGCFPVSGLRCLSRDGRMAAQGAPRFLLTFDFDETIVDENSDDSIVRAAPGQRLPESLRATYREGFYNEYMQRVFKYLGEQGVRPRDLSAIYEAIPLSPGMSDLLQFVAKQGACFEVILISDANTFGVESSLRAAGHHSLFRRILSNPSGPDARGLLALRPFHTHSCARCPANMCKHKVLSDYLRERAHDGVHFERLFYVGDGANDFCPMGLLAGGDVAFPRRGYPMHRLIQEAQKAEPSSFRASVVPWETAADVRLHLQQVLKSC
Rtt109 Vps75: inhibitors of Candida albicans Rtt109/Vps75 histone acetyltransferase; 330,000 tested, 0.16% active; inhibition, % at 34.9 µM; Q5AAJ8; purified Rtt109/Vps75, ThioGlo CoA-SH fluorescence, 4 h; AID 540336;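 active = inhibition of at least 50% in every replicate; inconclusive = best replicate reaches 50% inhibition but some replicates fall short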
* hit, by the source's call; u = inconclusive; x = not tested or not shown.

SMILES	Platelet DG rel	TPT1 inhibitor	SKKanGAS inh	WT yeast gro inh	PHOSPHO1 inh	Rtt109 Vps75
COc1ccc(C(=O)NC(=S)N2CCC(C)CC2)cc1	9	3	12	10	69*	-4
CCCC[C@@H]1CNC(=S)N1CCc1cccc(F)c1	-2	3	2	65*	14	-1
N=c1c2c(n(Cc3ccc(Cl)cc3)c3c1CCC3)CCC2	2	1	9	62*	10	3
CC1=NNC(=O)/C1=C\c1cn(-c2ccccc2)nc1-c1ccc(Cl)cc1	8	-1	66*	11	18	-5
Cc1ccc(NC(=O)C2CCN(S(=O)(=O)c3cccs3)CC2)c(O)c1	-8	0	2	x	62*	1
COc1ccc(C(=O)NC(=O)CSc2nc3nc(C)cc(C)n3n2)cc1	x	x	x	x	x	0
CN(Cc1cccc(Cl)c1)C(=O)C1CCC(=O)N(C2CC2)C1 (stereo not drawn)	-1	-5	4	x	-3	-9
COc1ccc(-c2nnc(NC(=O)c3ccc(F)cc3)o2)cc1	-2	0	91*	66	6	-9
COc1ccc(NC(=O)c2ccccc2N2C(=O)C3C4C=CC(C5CC45)C3C2=O)c(OC)c1 (stereo not drawn)	-3	4	-2	x	28	5
CC(C)(C)CC(C)(C)NC(=S)Nc1ccc2nc(-c3ccccn3)c(-c3ccccn3)nc2c1	2	15	14	5	96*	-1
N=C1/C(=C/c2cccs2)C(=O)N=C2SN=C(SCc3ccccc3)N12	2	8	81*	24	6	13
CN(C)c1ncc(S(=O)(=O)c2ccccc2)c(-c2ccc(Cl)cc2Cl)n1	-1	0	31	3	-1	7
CC(Oc1ccccc1)c1ccnc2nc(N3CCOCC3)nn12 (stereo not drawn)	6	-3	-10	5	60*	-5
Fc1cccc(CCN2C(=S)NC[C@@H]2CC2CCCCC2)c1	-1	1	22	x	34	17
COc1ccccc1NC(=O)CC1S/C(=N/N=C2\CCCc3ccccc32)NC1=O (stereo not drawn)	3	-3	16	63*	26	-3
CC(C)(O)CN(C(=O)c1ccc([N+](=O)[O-])cc1)C1CCCC1	x	x	x	x	x	1
Cc1ccccc1NC(=S)N(Cc1ccccc1)Cc1cccnc1	2	-1	-2	-12	36	5
COc1ccccc1-c1ccc(SCc2cccc(C)c2)nn1	12	3	9	68*	34	-17
Cc1ccc(NC(=S)NNC(=S)NC2CCCCC2)cc1	-3	3	1	12	7	3
COc1ccc(Cl)cc1NC(=O)CN(C)C(C)C(=O)NC(=O)NC1CCCCC1 (stereo not drawn)	-5	-2	-5	x	x	2
O=C(/C=C/c1ccccc1)NC(=S)NNC(=O)c1cccnc1	0	-8	15	-3	4	-1
C=CC(C)(C)c1c(O)c(CC=C(C)C)c(O)c2c(=O)c3ccc(O)c(O)c3oc12	-1	-1	103*	x	x	-2
CC(=O)Nc1ccc(Sc2ncnc3scc(-c4ccccc4)c23)cc1	14	2	5	79*	1	14
Cc1ccccc1N=Nc1ccc(O)c2ncccc12	2	-3	105*	24	-5	9
Cc1ccc(NC(=S)N(Cc2cccc(Br)c2)CC2CCC(C(=O)O)CC2)cc1Cl (stereo not drawn)	0	-2	36	64*	-25	23
SMILES	Platelet DG rel	TPT1 inhibitor	SKKanGAS inh	WT yeast gro inh	PHOSPHO1 inh	Rtt109 Vps75
CC(C)N(Cc1nc(-c2ccc(Cl)cc2)no1)C(=O)CCC1CCCC1	-1	-2	20	67*	-1	-3
Cc1ccc(C(C(=O)NC2CCCCC2)N(C(=O)Cc2c[nH]c3ccccc23)c2ccccc2C)o1 (stereo not drawn)	18	2	-8	-1	-9	-9
COc1ccc(C2CC(c3ccccc3)=NN2c2ccc(S(N)(=O)=O)cc2)cc1OC (stereo not drawn)	-1	2	11	5	32	-141
O=C(c1cc(-c2ccc(Cl)cc2)n(-c2ccc(Cl)c(Cl)c2)n1)N1CCOCC1	5	2	13	66*	25	0
NC(=O)c1ccc(NC(=O)COC(=O)c2ccc(Br)o2)cc1	x	x	x	x	x	0
COc1ccccc1/C=C1\SC(=S)N(CCC(=O)NNC(=O)c2ccccc2O)C1=O	8	3	52*	x	53	-1
CN(C)c1ncc(S(=O)(=O)c2ccc(Cl)cc2)c(-c2ccc(Cl)cc2Cl)n1	-19	-3	29	66*	-1	5
